Data reported in PubChem BioAssay AID750 (Sanford-Burnham Center for Chemical Genomics, 2007).
The whole screen tested about 86,000 compounds, of which about 140 (0.16%) were called active. The list comes from a sample in which actives are over-represented; it also holds similar structures and randomly drawn compounds. Unmarked numbers belong to inactive results.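 Rule for the calls: active = activation factor of at least 2 for MT1-MMP transcription at 10 µM; inactive = the rest.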

Experiment: MT1-MMP promoter reporter activation – cell-based, luciferase luminescence, primary screen (AID 750)
Details: HT1080 MT1-MMP promoter luciferase reporter, overnight, at 10 µM, stronger effect = higher value

With `O=C(CN(c1ccccc1)S(=O)(=O)c1ccc(Cl)cc1)Nc1ccccc1C(=O)N1CCCC1` as the molecule, how does the activation factor read?
Its activation factor is 0.9.

With `O=C(Cc1ccc(-n2c(=O)[nH]c3ccccc3c2=O)cc1)N1CCN(c2cccc(Cl)c2)CC1` as the molecule, how does the activation factor read?
The activation factor was 1.

Which activation factor does the source give for `Cc1noc(NS(=O)(=O)c2ccc(N/C=C/C(=O)c3ccccc3)cc2)c1C` here?
The activation factor was 1.3.

Which activation factor does the source give for `NC(=O)c1ncc(C(F)(F)F)cc1Oc1ccc(F)cc1` here?
The activation factor was 1.1.

For `COc1ccc(C(c2nnnn2C2CCCCC2)N2CCN(c3ccccc3F)CC2)cc1` (centres undefined), which activation factor is on record?
The activation factor was 1.1.

With `CCOC(=O)c1ccccc1NS(=O)(=O)c1ccc(OC)cc1` as the molecule, how does the activation factor read?
The activation factor was 1.

For `N#Cc1ccc(C=NC(c2ccccc2)c2ccccc2)cc1`, which activation factor is on record?
The activation factor was 1.2.

For `COc1ccc(NC(=O)Cn2c(=O)n(Cc3ccco3)c(=O)c3ccccc32)cc1`, which activation factor is on record?
The activation factor was 1.

With `CC1=C(C(=O)OC(C)(C)C)C(c2ccc(Br)cc2)NC(=O)N1CCCC(=O)O` (centres undefined) as the molecule, how does the activation factor read?
Its activation factor is 1.1.

Which activation factor does the source give for `Cc1cc(N/C=C\C(=O)c2ccc(Cl)c(Cl)c2)no1` here?
Its activation factor is 2.1 (active).

With `CC1(C(=O)NCCc2c[nH]c3ccccc23)C=CC2(CCCCC2)N1C(=O)c1ccccc1` (centres undefined) as the molecule, how does the activation factor read?
Its activation factor is 1.

Which activation factor does the source give for `CN1CCN(C(=O)Cn2c(C(F)(F)F)nc3ccccc32)CC1` here?
Its activation factor is 1.2.

Which activation factor does the source give for `S=C1NC(c2ccccc2)=NCN1c1ccc(Br)cc1` here?
Its activation factor is 1.2.

For `Cc1cc(-c2ccccc2)nc(N2CCC(C(=O)NC34CC5CC(CC(C5)C3)C4)CC2)n1`, which activation factor is on record?
The activation factor was 1.3.

With `CC(C)CCNC(=O)CC1C(=O)N(Cc2ccccc2)C(C)c2nc3ccccc3n21` (centres undefined) as the molecule, how does the activation factor read?
The activation factor was 1.

Which activation factor does the source give for `COc1ccc(NC(=O)CSc2nc(NS(=O)(=O)c3ccc(C)cc3)cc(=O)[nH]2)cc1` here?
The activation factor was 1.3.

With `Cc1cccc(-n2ncc3c(N4CCc5ccccc54)ncnc32)c1` as the molecule, how does the activation factor read?
The activation factor was 1.5.

For `COc1ccc(C(=O)NN(C)c2nc(-c3ccccc3)cc(C)c2S(C)(=O)=O)cc1`, which activation factor is on record?
The activation factor was 1.1.

For `O=C(CC12CC3CC(CC(C3)C1)C2)Nc1ccc2c(c1)COC2=O`, which activation factor is on record?
The activation factor was 1.

With `CC(N=Cc1nc(-c2ccccc2)oc1O)c1ccccc1` (centres undefined) as the molecule, how does the activation factor read?
Its activation factor is 1.2.

For `Cc1ccc(-n2cc3ccc([N+](=O)[O-])cc3n2)cc1`, which activation factor is on record?
Its activation factor is 0.9.

For `CCCCNS(=O)(=O)c1ccc(S(=O)(=O)n2cnc3ccccc32)cc1`, which activation factor is on record?
The activation factor was 1.1.

Which activation factor does the source give for `O=C1/C(=C\Nc2ccccc2)CCN1c1ncccn1` here?
The activation factor was 1.9.

With `O=C(O)c1cc2ccccc2c(=O)s1` as the molecule, how does the activation factor read?
Its activation factor is 1.1.

For `O=P(O)(CP(=O)(c1ccccc1)c1ccccc1)c1ccccc1O`, which activation factor is on record?
The activation factor was 1.2.

For `COC(=O)[C@H](Cc1ccccc1)NC(=O)[C@@H]1C[C@H]1[C@@H](NC(=O)OCc1ccccc1)c1ccccc1`, which activation factor is on record?
Its activation factor is 1.1.

With `COc1ccc(S(=O)(=O)Nc2ccc3oc(C)c(C(C)=O)c3c2)cc1` as the molecule, how does the activation factor read?
Its activation factor is 1.1.

With `Cc1ccc(OCCCC(=O)Nc2ccc(N3CCOCC3)cc2)cc1` as the molecule, how does the activation factor read?
Its activation factor is 1.1.

Which activation factor does the source give for `COc1ccc(Br)cc1CN1CCN(C(=O)c2cccc(OC)c2OC)CC1` here?
The activation factor was 1.1.

Which activation factor does the source give for `CCn1nc(C)c(NC(=O)/C=C/c2ccc(OC)c(COc3ccc(Br)cc3)c2)c1C` here?
The activation factor was 0.9.

Which activation factor does the source give for `Cc1cc(C)n(-c2nc(O)cc(=O)[nH]2)n1` here?
Its activation factor is 1.

For `O=C(CSC1=Nc2ccccc2C2=NC(CC(=O)NCc3ccco3)C(=O)N12)NCc1ccco1` (centres undefined), which activation factor is on record?
The activation factor was 1.1.

Which activation factor does the source give for `OC(C#CCN1CCOCC1)(c1ccccc1)C1CCCCC1` (centres undefined) here?
Its activation factor is 1.1.

With `CC(C)C(NC(=O)c1ccc(Cl)cc1)C(=O)O` (centres undefined) as the molecule, how does the activation factor read?
Its activation factor is 1.1.

Which activation factor does the source give for `Cc1ccc(/C=N/NC(=O)C2=NNC(c3ccccc3)(c3ccccc3)C2)c(O)c1` here?
The activation factor was 1.1.

With `Cc1ccc(S(=O)(=O)NCC(=O)N(CC(=O)NC(C)(C)C)Cc2cccs2)cc1` as the molecule, how does the activation factor read?
The activation factor was 1.1.

Which activation factor does the source give for `Cc1ccc(S(=O)(=O)NC(=O)COc2ccccc2C)cc1` here?
Its activation factor is 1.2.

Which activation factor does the source give for `O=C1C2N=NN(CC(=O)N3N=C(c4cccc5ccccc45)CC3c3ccccc3)C2C(=O)N1c1ccccc1` (centres undefined) here?
The activation factor was 1.2.

With `Cc1ccc(N(Cc2ccc(C(=O)Nc3ccccc3C(=O)NCc3ccco3)cc2)S(C)(=O)=O)cc1C` as the molecule, how does the activation factor read?
The activation factor was 1.1.

With `O=C(NCCCN1CCCCC1)c1ccc2c(c1)NC(=O)C(N1CCOCC1)S2` (centres undefined) as the molecule, how does the activation factor read?
The activation factor was 1.1.

For `COc1ccc(OC)c(-n2nnnc2SCC(=O)Nc2cc(C)ccc2OC)c1`, which activation factor is on record?
The activation factor was 1.

Which activation factor does the source give for `CC(Nc1nc(N2CCCC2)nc2ccccc12)c1ccccc1` (centres undefined) here?
The activation factor was 1.1.

With `Cn1c(Cc2cccc3ccccc23)nnc1SCC(=O)N1CCN(c2cccc(Cl)c2)CC1` as the molecule, how does the activation factor read?
Its activation factor is 1.1.

For `CC(C)CNC(=O)CC(c1ccccc1)c1c(O)ccc2ccccc12` (centres undefined), which activation factor is on record?
The activation factor was 1.

With `CCOc1ccc(NC(=O)c2ccccc2NS(C)(=O)=O)cc1` as the molecule, how does the activation factor read?
The activation factor was 1.3.

For `O=C(NCCSCc1ccccc1)c1ccc(Cl)c(S(=O)(=O)N2CCOCC2)c1`, which activation factor is on record?
The activation factor was 1.1.

With `Cc1ccc(S(=O)(=O)NCCN2CCOCC2)cc1C` as the molecule, how does the activation factor read?
Its activation factor is 1.1.

With `COc1cc(C)c(C(C)C)cc1S(=O)(=O)n1ccnc1` as the molecule, how does the activation factor read?
The activation factor was 1.2.

Which activation factor does the source give for `CN(C)c1ccnc2sc3c(=O)n(-c4ccc(Cl)cc4)cnc3c12` here?
The activation factor was 1.5.

For `COC(=O)c1ccc(S(=O)(=O)N2CCC(c3nc4ccccc4o3)CC2)cc1`, which activation factor is on record?
Its activation factor is 1.1.

Which activation factor does the source give for `Cc1ccc(OCC(=O)N2CCN(C(=O)c3cccnc3)CC2)cc1` here?
Its activation factor is 1.

With `Cc1cnc(NC(=O)CSc2nnc(C)s2)s1` as the molecule, how does the activation factor read?
Its activation factor is 1.

For `CCCCNC(=O)C1CCCN(S(=O)(=O)c2ccc(S(=O)(=O)NCC(C)C)cc2)C1` (centres undefined), which activation factor is on record?
Its activation factor is 1.2.

With `CCOc1ccc(S(=O)(=O)NCCSc2ccccc2)cc1` as the molecule, how does the activation factor read?
The activation factor was 1.1.

With `Cn1c(SCC(=O)NC2CCCCC2)nnc1-c1cc2ccccc2o1` as the molecule, how does the activation factor read?
Its activation factor is 1.4.

For `CC1CCN(C(=O)CN(c2ccc(Oc3ccccc3)cc2)S(C)(=O)=O)CC1`, which activation factor is on record?
Its activation factor is 1.

With `CCCc1noc2c1/C(=N\O)CCC2` as the molecule, how does the activation factor read?
The activation factor was 1.1.

Which activation factor does the source give for `COc1ccc(CNc2ccc3c(c2)CCC3)cc1OC` here?
Its activation factor is 1.1.

For `COc1ccc(C2=NOC3(CC(=O)N(c4ccc(Cl)cc4)C3=O)C2)c(OC)c1` (centres undefined), which activation factor is on record?
Its activation factor is 1.

With `Cn1nc(C(F)(F)F)c2cc(NC(=O)OCC(C)(C)C)sc21` as the molecule, how does the activation factor read?
Its activation factor is 1.

Which activation factor does the source give for `CC1=NN(C(C)C)C(=O)C1` here?
The activation factor was 1.2.

Which activation factor does the source give for `c1ccc2[nH]c(NCCN3CCOCC3)nc2c1` here?
Its activation factor is 1.1.

For `CC1=NN(/C(=N\c2nnc(C)s2)Nc2ccccc2)[C@H](c2ccc(C)cc2)S1`, which activation factor is on record?
The activation factor was 1.1.

Which activation factor does the source give for `Cc1ccc(S(=O)(=O)c2c(COC(=O)c3cccc(Cl)c3)c(-c3ccccc3)nn2C)cc1` here?
Its activation factor is 1.1.
